In PubChem BioAssay (NCI):
This is part of a sample that, as a whole, favours compounds with a hit. Of some 79,000 tested, about 15% had one in any assay. Activity calls are given as the source filed them. Rule as the data show it: active = growth inhibition above about 70%; inactive = the rest. Where a SMILES comes first, the peptide text is derived from it. The star is where a group is joined. Boc = CC(C)(C)OC(=O)*; OcHex = C1CCC(O*)CC1

Key:
[1] = NCI Yeast Anticancer Drug Screen. Data for the rad50 strain (AID 155);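 also: 0% = growth of vehicle-only cultures of the same strain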; conditions: S. cerevisiae rad50 strain growth inhibition; at 50.0 µM; hits give high values
In short: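 Compounds were tested on a yeast strain with an engineered DNA damage repair alteration; the reported value is growth inhibition normalised to vehicle treatment.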

[2] = NCI Yeast Anticancer Drug Screen. Data for the mec2-1 strain (AID 157); conditions: S. cerevisiae mec2-1 strain, at 50.0 µM, hits give high values
In short: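 Each compound was tested on mec2-1 yeast, a strain altered in DNA damage repair or cell cycle control. Growth inhibition is reported relative to vehicle.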

[3] = NCI Yeast Anticancer Drug Screen. Data for the sgs1 mgt1 strain (AID 161);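 also: 0% = growth of cultures given vehicle only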; conditions: S. cerevisiae sgs1 mgt1 strain, at 50.0 µM, hits give high values
In short: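 Inhibition of yeast growth, normalised to vehicle-treated controls, is reported for a strain bearing genetic alterations in DNA damage repair.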

[4] = NCI Yeast Anticancer Drug Screen. Data for the cln2 rad14 strain (AID 165);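 also: 0% = growth equal to vehicle treated cultures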; conditions: S. cerevisiae cln2 rad14 strain, at 50.0 µM, hits give high values
In short: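 Test compounds were added to cln2 rad14 yeast cultures; inhibition of growth was then determined by comparison with vehicle treatment.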

[5] = NCI Yeast Anticancer Drug Screen. Data for the bub3 strain (AID 167); conditions: S. cerevisiae bub3 mutant strain, at 50.0 µM, hits give high values
In short: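 Growth of a checkpoint-deficient yeast mutant is measured after compound exposure. Values represent inhibition relative to vehicle.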

[6] = NCI Yeast Anticancer Drug Screen. Data for the mlh1 rad18 strain (AID 175); conditions: S. cerevisiae mlh1 rad18 strain growth inhibition; at 50.0 µM; hits give high values
In short: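 Inhibition values reflect reduced growth of mutant yeast versus vehicle-treated controls following compound exposure; the mutations affect DNA damage repair.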

Measured: growth inhibition

CCCNC(=O)c1cccc(-c2cccc(C(=O)NCCC)c2)c1
inactive: [1] 30.1% | [2] -10.3% | [3] 28.4% | [4] 12.3% | [5] 25.4% | [6] 31.6%

O=C(Nc1ccc(Br)cc1)C(=O)C(C(=O)c1ccccc1F)C1OC(=O)c2ccccc21 (configuration not stated)
inactive: [1] -17.6% | [2] -1.65% | [3] -13.8% | [4] -50.9% | [5] -5.4% | [6] 7%

CC(=O)OC12c3ccccc3C(c3ccccc31)C1C(=O)N(c3ccccn3)C(=O)C12 (configuration not stated)
inactive: [1] -23.6% | [2] -7.4% | [3] 5.9% | [4] 3.35% | [5] 9.9% | [6] 5.6%

COCC12CC(CC1=O)C1C2ON2c3ccccc3C(=O)C12c1ccccc1 (configuration not stated)
inactive: [1] 50.9% | [2] -8.25% | [3] 36.8% | [4] 37.8% | [5] 26.9% | [6] 18.6%

Cc1ccc(=O)n(Cc2ccccc2)n1
inactive: [1] -8.25% | [2] -31.9% | [3] -11.8% | [4] 21.1% | [5] -12.2% | [6] 2.75%

O=C(O)c1ccc2ccccc2c1C(=O)c1ccc(F)cc1
inactive: [1] 10.1% | [2] -1.6% | [3] 17.9% | [4] 18.3% | [5] 20.3% | [6] 3.1%

O=c1c(SCc2ccc(Cl)cc2Cl)c(SCc2ccc(Cl)cc2Cl)cnn1-c1ccccc1
inactive: [1] 16.8% | [2] -1.4% | [3] 7.3% | [4] 23.9% | [5] 1.05% | [6] 4.05%

Cc1ccc(-c2cc(=S)n(-c3ccccc3)c3nc(=S)n(-c4ccccc4)c(N)c23)cc1
inactive: [1] 14.4% | [2] 24.4% | [3] 18.1% | [4] -12.9% | [5] 23.8% | [6] 25.9%

CC(C)CC(NC(=O)OC(C)(C)C)C(=O)NC(CCC(=O)OC1CCCCC1)C(N)=O (stereo not drawn) (Boc-Leu-Glu(OcHex)-NH2; configuration not given here)
inactive: [1] -4.8% | [2] -12.4% | [3] -8% | [4] 1.5% | [5] 3.4% | [6] 8.75%

CCOCc1cc(Cc2cc(COCC)c3cccnc3c2O)c(O)c2ncccc12
inactive: [1] 55.7% | [2] 16.7% | [3] 39.6% | [4] 10.2% | [5] 0.45% | [6] 16.2%

Cc1cc(C)c(Br)c(C)c1
inactive: [1] 1.55% | [2] 0.45% | [3] -2% | [4] -20.2% | [5] -4.95% | [6] -12.7%

NC(=O)C(Cc1ccc(O)cc1)NC(=O)c1ccccc1 (configuration not stated)
inactive: [1] -8.8% | [2] -16.6% | [3] -0.1% | [4] 1.85% | [5] 22.1% | [6] -14.2%

N#CCNC=O
inactive: [1] -2.9% | [2] 7.35% | [3] -13.4% | [4] -11.9% | [5] 2.8% | [6] -11.5%

Nc1ncc(Cl)c(NCC2(CO)CC(CCc3ccccc3)C2)n1 (configuration not stated)
inactive: [1] -4.7% | [2] -19.1% | [3] -11.6% | [4] -1.15% | [5] -37% | [6] 2.35%

CCOC(=O)C(N=Nc1ccc(C)cc1Br)C(C)=O (configuration not stated)
inactive: [1] 16.2% | [2] 13.9% | [3] 24.9% | [4] 15.6% | [5] 22.4% | [6] 24.1%

CC(NNC(=S)N1CCCCCC1)c1cccc[n+]1[O-] (configuration not stated)
inactive: [2] 8.3% | [5] 14.3% | [6] 33.6%
active: [1] 97.4% | [3] 96.5% | [4] 97.6%

NCC(NC(=O)OCc1ccccc1)C(=O)O (configuration not stated)
inactive: [1] 3.2% | [2] 12.4% | [3] 3.3% | [4] 19.1% | [5] 5.7% | [6] 32.1%

CC(=O)C1C(=O)C(=O)N(c2ccc(Br)cc2)C1=O (configuration not stated)
inactive: [1] -33.5% | [2] -12.6% | [3] -14.3% | [4] -9.8% | [5] -24.4% | [6] -38%

O=C(Nc1ccc(C(F)(F)F)cc1[N+](=O)[O-])C(=O)C1NC(=S)NC1=O (configuration not stated)
inactive: [1] 30.6% | [2] 12.1% | [3] 24.9% | [4] 25.4% | [5] 7.35% | [6] 27.6%

CCCCCc1ccc(C)cc1OC(C)=O
inactive: [1] 14.1% | [2] -1.4% | [3] 8.85% | [4] -14.1% | [5] -2.75% | [6] 0.5%

O1[SiH]2[SiH]3O[SiH]3[SiH]3O[SiH]3[SiH]12 (configuration not stated)
inactive: [1] -16.8% | [2] -11.7% | [3] -8.2% | [4] -16.6% | [5] -4.35% | [6] -26.6%

CC1=CCCCC1O (configuration not stated)
inactive: [1] -7.15% | [2] 10.6% | [3] -6.7% | [4] 4.55% | [5] 14.1% | [6] -0.6%

c1cc2cc(C3=NCCN3)[nH]c2cc1C1=NCCN1
inactive: [1] 12.8% | [2] 35.4% | [3] 29.1% | [4] 43.5% | [5] 18.6% | [6] 26.2%

CCOC(=O)/C=C1\CCCC12OCCO2
inactive: [1] 29.2% | [2] -3.65% | [3] 3.1% | [4] 19.2% | [5] -5.75% | [6] -6.1%

OC1CSCCCSCC(O)CSCCCSC1 (configuration not stated)
inactive: [1] 1.7% | [2] 10.9% | [3] 3.4% | [4] -2.5% | [5] 0.2% | [6] 8%

NCCC1([N+](=O)[O-])CCNCC1
inactive: [1] 1.9% | [2] -7.2% | [3] -6.15% | [4] -14.7% | [5] -5.3% | [6] 14.6%

N#Cc1cc2c(cc1C#N)/C(=N\c1cccc(N)n1)N=C2Nc1cccc(N)n1
inactive: [1] 6.1% | [2] 19.1% | [3] 0.2% | [4] 1.25% | [5] 5.8% | [6] 22%

Nc1cc(Cl)c([N+](=O)[O-])cc1O
inactive: [1] 6.2% | [2] 18.4% | [3] 5.55% | [4] -66.2% | [5] 5.05% | [6] -12%

CC(=O)C1(C)OC(c2ccccc2)=NC1=S (configuration not stated)
inactive: [1] 7.4% | [2] 14.3% | [3] 7.55% | [4] 14.9% | [5] -5.1% | [6] 9.35%

COC/C=C(\C)CC/C=C(\C)CCC=C(C)C
inactive: [1] -8.2% | [2] 0.95% | [3] -1.2% | [4] 22.6% | [5] -27.3% | [6] 2.95%

COc1ccc(C2CC(=O)N(c3ncccc3C)C(=O)C2)cc1
inactive: [1] -1% | [2] 6.9% | [3] -1.05% | [4] -21.1% | [5] -18.8% | [6] 3.65%

CCOCC(=O)O
inactive: [1] -15.1% | [2] -1.25% | [3] 9.15% | [4] -32.2% | [5] 39.2% | [6] -1.25%

CC(C)CC(NC(=O)COc1cc(Cl)ccc1Cl)C(=O)O (configuration not stated)
inactive: [1] -4.3% | [2] 19.2% | [3] 6.3% | [4] -18.6% | [5] -3.25% | [6] -40.4%

FC(F)(F)c1cc(Nc2nc(-c3ccccc3)nc3c2C(=NCc2ccco2)OC3=NCc2ccco2)ccc1Cl
inactive: [1] 5% | [2] 14.6% | [3] 2.9% | [4] -6.35% | [5] -4.7% | [6] 9.75%

CC1Cc2ccc(OCC(O)CO)cc2C1=O (configuration not stated)
inactive: [1] 7.35% | [2] 1.8% | [3] 11.1% | [4] 15.1% | [5] -0.2% | [6] 1.7%

O=S(=O)(Oc1cccc2ccccc12)c1ccccc1
inactive: [1] -2.7% | [2] -2.5% | [3] -5.05% | [4] -5.45% | [5] 0.95% | [6] 8.4%

CCOc1ccc(/C(Cl)=C(\C=O)c2ccc(OC)c(OC)c2)cc1OCC
inactive: [1] -0.1% | [2] -4.8% | [3] 3.25% | [4] -2.2% | [5] -3.6% | [6] 2.55%

COc1ccccc1N(CN1C(=O)CCC1C(=O)O)C(C)=O (configuration not stated)
inactive: [1] 9.2% | [2] 10.4% | [3] -4% | [4] 7.25% | [5] -9.1% | [6] -37.9%

Cc1cc(OC(N)=S)cc(C)c1Cl
inactive: [1] 20.6% | [2] 4.2% | [3] 7.6% | [4] -6.25% | [5] 3.4% | [6] -2.1%

CCOC(=O)/C(=C\n1c(=S)[nH]c2cc(C)ccc21)C(=O)c1ccccc1
inactive: [1] -41.2% | [2] -60.5% | [3] -18.8% | [4] 10.8% | [5] -14.2% | [6] -13.5%

COCCOC(=O)CCC(C)=O
inactive: [1] 20.8% | [2] 15.1% | [3] 6.45% | [4] 7.8% | [5] -4.95% | [6] 10.7%

CC1(C)OCC(C2OC3OC(C)(C)OC3/C2=N/NC(=O)c2cc3cc(OCc4ccccc4)ccc3[nH]2)O1 (configuration not stated)
active: [1] 82.5% | [2] 90.8% | [4] 92.2% | [5] 84.3% | [6] 86%
inactive: [3] 39.6%
